In PubChem BioAssay (NCI) one finds growth data, which are given here for 11 compounds.

About 83,000 compounds went through this panel and 20% of them were active in at least one assay; those are over-represented in the sample as a whole.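 For each line, cells grew in 96-well plates with the test compound present at a single concentration for 48 hours.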 Unmarked numbers belong to inactive results. Calls of active or inactive are those of the source. The calls were made as follows: active = growth percent below 10; inactive = the rest.

Test systems include NCI-H23 lung; NCI-H226 lung; NCI-H322M lung; HOP-62 NSCLC; NCI-H460 lung; HOP-92 NSCLC; NCI-H522 lung; A549/ATCC NSCLC; 786-0 renal; COLO 205 colon.
Common to all, as to assay: NCI-60 one-dose screen, 48 h (100 = growth as untreated, 0 = no growth, -100 = all killed)
Common to all, as to details: 10 µM unless noted

In the case of `CC(=O)Nc1ccc(C=Nc2ccc3ccccc3c2)cc1`, the growth in the assay on NCI-H23 lung was 105%; with NCI-H226 lung, 100%; in the assay with NCI-H322M lung, 111%; with HOP-62 NSCLC, 114%; in the assay with NCI-H460 lung it was 111%; in the assay with HOP-92 NSCLC it was 81.6%. Besides, the growth in the assay with NCI-H522 lung is 13.5%; with A549/ATCC NSCLC, 106%; in the assay with 786-0 renal, 106%; in the assay with COLO 205 colon, 115%.

For the compound `COc1ccc(C(=O)c2nccc3cc(OC)c(OC)cc23)cc1OC`, the growth is 51.9% in the assay on NCI-H23 lung; 97% in the assay on NCI-H226 lung; 120% in the assay with NCI-H322M lung; 95.3% in the assay with HOP-62 NSCLC; 103% with NCI-H460 lung; 78.5% with HOP-92 NSCLC. Besides, the growth in the assay with NCI-H522 lung is 33.4%; in the assay with A549/ATCC NSCLC, 98.3%; in the assay on 786-0 renal, 109%; in the assay with COLO 205 colon, 126%.

Take `CC(C)C1=NOC(=O)C1=Cc1cn(-c2ccccc2)nc1-c1ccc(Cl)cc1`: the growth was 84.8% in the assay on NCI-H23 lung; 92.6% in the assay with NCI-H226 lung; 93.9% in the assay on NCI-H322M lung; 92.4% in the assay with HOP-62 NSCLC; 85.3% in the assay on NCI-H460 lung; 86.9% in the assay on HOP-92 NSCLC. The growth is 80.8% with NCI-H522 lung, 100% with A549/ATCC NSCLC, 80.7% in the assay with 786-0 renal and 99.6% with COLO 205 colon.

As to `CCCC(NC(=O)OCc1ccccc1)C(=O)O` (stereo not given), the growth is -1.29% (active) in the assay with NCI-H23 lung; 89.5% with NCI-H226 lung; 121% in the assay on NCI-H322M lung; 111% in the assay with HOP-62 NSCLC; 97.9% in the assay with NCI-H460 lung; 82.2% with HOP-92 NSCLC. The growth with NCI-H522 lung is 16.2%; with A549/ATCC NSCLC it was 79.5%; with 786-0 renal it was 108%; with COLO 205 colon, 137%.

As for `CCOC(=O)COc1ccc2c(c1)O/C(=C\c1ccc(O)cc1)C2=O`, the growth with NCI-H23 lung is 104%; in the assay with NCI-H226 lung, 97.7%; in the assay with NCI-H322M lung, 99.7%; in the assay on HOP-62 NSCLC, 104%; in the assay with NCI-H460 lung, 104%; with HOP-92 NSCLC, 115%. Further, the growth is 97% in the assay with NCI-H522 lung, 108% in the assay with A549/ATCC NSCLC, 112% in the assay on 786-0 renal and 115% with COLO 205 colon.

With `COc1ncc(-c2ccc3nc(N)n(-c4ccccc4C(F)(F)F)c(=O)c3c2)cc1S(=O)(=O)Nc1ccc(F)cc1F`, the growth in the assay on NCI-H23 lung was 30.6%; with NCI-H226 lung, 88.9%; in the assay on NCI-H322M lung it was -11.6% (active); in the assay with HOP-62 NSCLC it was 82.4%; in the assay with NCI-H460 lung it was 28.1%; in the assay on HOP-92 NSCLC it was 25.3%. For the same compound, the growth was 46.8% with NCI-H522 lung, 29% in the assay on A549/ATCC NSCLC, 33.7% with 786-0 renal and -66.2% (active) in the assay with COLO 205 colon.

Turning to `O=C(N/N=C\c1cc(Cl)ccc1O)N/N=C/c1cc(Cl)ccc1O`, the growth in the assay with NCI-H23 lung is 45.7%; in the assay with NCI-H226 lung it was 73%; in the assay with NCI-H322M lung it was 74.7%; in the assay on HOP-62 NSCLC, 54%; in the assay on NCI-H460 lung it was 16.1%; with HOP-92 NSCLC it was 21%. Further, the growth in the assay on NCI-H522 lung is 14%; in the assay on A549/ATCC NSCLC, 26.2%; in the assay on 786-0 renal, 78%; with COLO 205 colon it was 46.3%.

In the case of `Brc1ccc(-c2nnc3c4[nH]ccc4ncn23)cc1`, the growth in the assay on NCI-H23 lung is 88.3%; with NCI-H226 lung it was 96.7%; with NCI-H322M lung it was 91%; with HOP-62 NSCLC, 92.6%; in the assay on NCI-H460 lung, 90.1%; with HOP-92 NSCLC, 69.6%. In addition, the growth was 80.9% in the assay with NCI-H522 lung, 91.8% with A549/ATCC NSCLC, 94% in the assay on 786-0 renal and 109% in the assay with COLO 205 colon.

On to `COc1cc2c(c(Br)c1N)-c1cc(Br)c(N)cc1C2=O`, for which the growth in the assay on NCI-H23 lung was 49.9%; with NCI-H226 lung, -24.1% (active); in the assay with NCI-H322M lung it was 71.2%; in the assay with HOP-62 NSCLC, 60.8%; with NCI-H460 lung, 45.7%; in the assay with HOP-92 NSCLC, 54.9%. Further, the growth with NCI-H522 lung is 70.5%; in the assay on A549/ATCC NSCLC, 83.5%; with 786-0 renal, 58.8%; with COLO 205 colon, 79.3%.

Regarding `COc1ccc(/C=C/C(=C/c2c(O)[nH]c3cc(Br)ccc23)N=O)cc1`, the growth in the assay on NCI-H23 lung is 111%; in the assay on NCI-H226 lung it was 103%; in the assay on NCI-H322M lung it was 113%; with HOP-62 NSCLC it was 111%; in the assay with NCI-H460 lung, 108%; in the assay on HOP-92 NSCLC it was 116%. Further, the growth in the assay with NCI-H522 lung was 105%; in the assay with A549/ATCC NSCLC, 104%; in the assay on 786-0 renal, 112%; with COLO 205 colon, 126%.

For `C=C(C)[C@@H]1CC[C@]2(C(=O)NCCNCCNC(=O)OC(C)(C)C)CC[C@]3(C)[C@H](CC[C@@H]4[C@@]5(C)CCC(=O)C(C)(C)[C@@H]5CC[C@]43C)[C@@H]12`, the growth in the assay with NCI-H23 lung is 37.1% [100 µM]; in the assay with NCI-H226 lung, 44.2% [100 µM]; with NCI-H322M lung, 73.8% [100 µM]; in the assay on HOP-62 NSCLC, 45.4% [100 µM]; in the assay on NCI-H460 lung it was 20.6% [100 µM]; with HOP-92 NSCLC, 8.07% [100 µM] (active). In addition, the growth in the assay on NCI-H522 lung was 39.9% [100 µM]; in the assay with A549/ATCC NSCLC, 32.1% [100 µM]; in the assay on 786-0 renal, 52.6% [100 µM]; in the assay on COLO 205 colon, 57.7% [100 µM].
